# Tau fluor cs: counter-screen for tau fibril formation inhibitors; tau K18 P301L Alexa594 fluorescence, heparin fibrillization; Potency, µM (highest dose often 57.7 µM), without a hit: at the highest dose activity change, negative = decrease; 0.93% of 280,000 active; AID 1463; also: nearly all actives have a fitted effect of over 55% in size
#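 Human tau K18 P301L (15 uM unlabeled, 0.24 uM Alexa 594-labeled) in 100 mM sodium acetate pH 7 with 20 uM heparin, 6 hr at 37 C. ThT 30 uM added, 1 hr ambient; Alexa 594 FP and total fluorescence read at 555/632 nm.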
# TRb-SRC2 inh: disrupts binding of human TR beta to SRC2. TRbeta-SRC2 peptide binding, fluorescence polarization; receptor liganded with 1 µM T3. P10828. Potency, µM (top dose mostly 106 µM), inactives show at the highest dose activity change, negative = inhibition, hits mostly inhibitors. 0.065% of 280,000 active;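 also: plate controls were bound peptide for no effect and peptide without receptor for full effect; nearly all actives have a fitted effect of over 50% in size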
# Target sequence (P10828 whole entry, looked up): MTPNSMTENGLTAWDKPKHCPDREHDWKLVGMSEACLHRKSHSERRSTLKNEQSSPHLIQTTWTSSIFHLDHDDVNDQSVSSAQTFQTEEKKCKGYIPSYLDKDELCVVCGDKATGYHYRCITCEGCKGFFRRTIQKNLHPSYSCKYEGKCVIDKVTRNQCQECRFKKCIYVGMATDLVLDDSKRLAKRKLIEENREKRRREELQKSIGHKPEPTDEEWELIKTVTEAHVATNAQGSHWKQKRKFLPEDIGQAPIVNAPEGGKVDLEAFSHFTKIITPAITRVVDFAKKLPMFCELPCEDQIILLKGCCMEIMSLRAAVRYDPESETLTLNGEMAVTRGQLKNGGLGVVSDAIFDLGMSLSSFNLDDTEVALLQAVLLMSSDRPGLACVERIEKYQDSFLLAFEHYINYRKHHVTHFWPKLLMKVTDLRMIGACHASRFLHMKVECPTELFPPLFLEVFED
#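 Decrease in fluorescence polarization of 20 nM Texas Red SRC2 coactivator peptide flagged inhibition of its binding to 0.6 uM TRb LBD; 1 uM T3 included, incubation 5 hr, ex 555/em 632 nm.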
# Tau fibril ThT: blocks human tau fibril formation measured by thioflavin T | recombinant tau K18 P301L (four-repeat tau fragment), heparin-induced fibrillization, ThT fluorescence | Potency, µM (highest dose often 57.4 µM), for the others: at the highest dose activity, negative = inhibition, actives largely listed as inhibitors | 2.1% of 270,000 active; also: nearly all actives have a fitted effect of over 55% in size
# Target sequence (P10636 561-689 P618L limits assumed): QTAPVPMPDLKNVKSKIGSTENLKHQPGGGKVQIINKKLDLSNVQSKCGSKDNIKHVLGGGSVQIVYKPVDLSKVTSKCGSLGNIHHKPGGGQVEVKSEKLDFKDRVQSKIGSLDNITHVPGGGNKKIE
#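 Tau K18 P301L fragment (15 uM unlabeled plus 0.24 uM Alexa 594-labeled) in 100 mM sodium acetate pH 7 with compound, fibrillization induced by 20 uM heparin for 6 hr at 37 C. Thioflavin T (30 uM) added, fluorescence read after 1 hr (ex 450, em 510 nm).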
# TR SRC2 fluor cs: Texas Red fluorescence interference in TRb-SRC2 counter-screen | Potency, µM (doses to about 106 µM), inactives show at the highest dose fluorescence change, negative = quenching | TRb/SRC2 Texas Red total fluorescence interference | 0.29% of 280,000 active | AID 1479; active = well fitted curve in either direction with a large enough effect; inconclusive = small, poorly fitted or top-dose-only effect
#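 Flags fluorescent or light-absorbing compounds by total fluorescence, S + 2P, at 555 nm excitation and 632 nm emission. Mixture: 20 nM Texas Red SRC2 peptide, 0.6 uM human TRb LBD, 1 uM T3, 5% DMSO; compound exposure 5 h at ambient temperature.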
# Tau fibril FP: tau fibrillization inhibition (FP); P10636; K18 P301L tau heparin fibrillization, Alexa594 FP, 6 h; Potency, µM (doses to about 57.7 µM), for the others: at the top dose activity, negative = inhibition, usual class: inhibitors; 0.39% of 280,000 active; AID 1468; also: nearly all actives have a fitted effect of over 55% in size
#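 Steps: dispense K18 P301L tau (15 uM plus 0.24 uM Alexa 594 tracer, final) in pH 7 sodium acetate; add compound; add heparin (20 uM final); incubate 6 hr, 37 C; add ThT (30 uM final); after 1 hr ambient, read FP.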
# KDM4E inh: inhibitors of human JMJD2E histone demethylase; B2RXH2; JMJD2E catalytic domain, FDH-coupled NADH fluorescence (FDH is formaldehyde dehydrogenase); Potency, µM (doses to about 57.1 µM), for the others: at the top dose activity change, negative = inhibition, actives largely listed as inhibitors; 1.6% of 230,000 active; AID 2147; active = well fitted inhibition curve with a large enough effect, not every such curve was filed as active; inconclusive = small, poorly fitted or top-dose-only effect, or another doubt; inactive = no such curve, though single readings can be large or run the other way;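 also: 0% = wells with enzyme and -100% = buffer wells without enzyme; nearly all actives have a fitted effect of over 50% in size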
# Numbers without * were called inactive; u = inconclusive; x = no result shown; ! = not active in a repeat; [ ] = dose if it differs, or a comment. An excerpt weighted towards active compounds, which were near 3.5% of everything screened. Unless noted, calls follow the shape of the dose curve; as a rule, active = well fitted curve in the direction sought with a large enough effect; inconclusive = small, poorly fitted or top-dose-only effect, or another doubt; inactive = no such curve, though single readings can be large; an effect the other way counts as inactive or inconclusive. Unless noted, % is scaled to controls: 0 for no effect and ±100 for the full control effect; potency is read from the fitted curve at half-maximal effect.
SMILES,Tau fluor cs,TRb-SRC2 inh,Tau fibril ThT,TR SRC2 fluor cs,Tau fibril FP,KDM4E inh
CN1CCc2c(sc(NC(=O)c3cc4cc([N+](=O)[O-])ccc4s3)c2C(N)=O)C1,u,-9.7%,2.24µM*,-17.9%,2.5%,-4.5%
CCCCC1=CC2=CC(=O)C(C)(OC(=O)CC)C(=O)C2=CN1c1ccccc1 (configuration not stated),-3.1%[11.6 µM],6.0%[11.2 µM],u,3.1%[11.2 µM],1.7%[11.6 µM],25.1µM*!
Cc1cccc(N2C(=O)C(Cl)=C(N3CCOCC3)C2=O)c1,u,0.7%,15.8µM*,-1.9%,25.1µM*,-1.3%
CN(Cc1nc2ccccc2c(=O)[nH]1)CC(O)COCc1ccco1 (configuration not stated),-9.3%,-7.4%,-14.0%,-0.8%,-3.7%,-4.1%
C=CC1=C(C(=O)O)N2C(=O)[C@@H](NC(=O)C(N=O)c3csc(N)n3)[C@H]2SC1 (some centres not stated),-8.0%,9.3%,-17.5%,-1.8%,-4.4%,x
COC(=O)c1cc2oc(C)cc2n1CC(=O)Nc1cc(C)cc(C)c1,2.3%,1.8%,2.9%,4.2%,12.9%,-21.2%
c1coc(-c2nc(-c3ccco3)c(-c3ccco3)nc2-c2ccco2)c1,u,19.6%,7.94µM*,12.6µM*[quencher],11.2µM*,u
Cc1cc(N2CCCC2)ccc1/C=N/n1cnnc1,-28.8%,8.9%,7.08µM*,-1.3%,-4.9%,u
CCCOCc1ccc(O)c2ncccc12,1.4%,-0.9%,3.4%,1.3%,-13.2%,14.1µM*
Cn1c(-c2ccccc2)c(C(=O)CCl)c2ccccc21,-8.6%,-10.6%,u,-6.5%,6.4%,-26.2%
CNC(=O)C1C(=S)NC(N)=C(C#N)C1c1ccccc1 (configuration not stated),-28.4%,-1.3%,20µM*,-5.1%,15.8µM*,u
O=C1C(Cl)=C(N2CCOCC2)C(=O)N1c1cccc(Cl)c1,u,-2.1%,12.6µM*,-0.8%,28.2µM*,-6.4%
CCCCC1=CC2=CC(=O)C(C)(OC(=O)CC)C(=O)C2=CN1c1ccncc1 (configuration not stated),-3.3%[11.6 µM],7.7%[11.2 µM],7.5%[11.5 µM],-0.3%[11.2 µM],2.2%[11.6 µM],10.1%[11.4 µM]
Cc1cc([N+](=O)[O-])cc2c1NC(c1ccccn1)C1CC=CC21 (configuration not stated),-11.9%,-2.1%,-10.2%,-1.7%,-4.6%,-15.1%
CC(C)c1nnc(NC(=O)CSc2ncn[nH]2)s1,3.1%,-25.2%,1.7%,0.8%,-5.6%,u
Cc1ccc(CNC(=O)C(=O)NCC(c2cccs2)S(=O)(=O)c2ccccc2)cc1 (configuration not stated),3.4%,1.8%,11.9%,-3.6%,-1.3%,x
COc1ccccc1C1CCN(Cc2cccc([N+](=O)[O-])c2)CC1,-10.5%,8.1%,-8.6%,-1.8%,-1.4%,0.6%
Cc1ccn2c(Nc3ccc4c(c3)OCO4)c(-c3ccc(O)cc3)nc2c1,17.8µM*[quencher],4.7%,u,-2.4%,2.6%,u
CCn1c2ccccc2c2cc(NC(=O)CSc3nnc(-c4ccc(OC)c(OC)c4)n3N)ccc21,u,-0.6%,u,-1.0%,13.4%,2.2%
CCCCCCCCCCCCCCCC(=O)N[C@H](CN1CCOCC1)[C@H](O)c1ccccc1,3.0%,2.1%,-1.2%,-3.0%,3.5%,0.2%
COc1cc(-c2nc3cnccn3c2Nc2ccc3c(c2)OCCO3)ccc1O,u,-1.6%,u,-4.1%,9.3%,-13.6%
Fc1ccc(Nc2nc(SCc3cccc(F)c3)nc3ccccc23)cc1,u,8.2%,28.8%,0.1%,14.1µM*,x
COc1cccc(-c2cn3c(n2)sc2cc(C(=O)NC4CCCCC4)ccc23)c1,15.2%,-0.6%,13.6%,u,-5.5%,x
O=C(CSc1ncc(-c2ccccc2)[nH]1)Nc1cccc(Br)c1,15.8µM*[quencher],0.4%,u,-1.9%,u,x
Cc1cccc(N2CCN(C(=O)C3CCN(c4ncnc5c4nc4n5CCCCC4)CC3)CC2C)c1 (configuration not stated),0.7%,-5.9%,-16.0%,20µM*[quencher],9.1%,x
SMILES,Tau fluor cs,TRb-SRC2 inh,Tau fibril ThT,TR SRC2 fluor cs,Tau fibril FP,KDM4E inh
O=C(NCc1ccco1)C(=O)NCC1OCCCN1S(=O)(=O)c1ccc(F)cc1 (configuration not stated),-8.2%,1.0%,-6.8%,4.6%,-1.4%,3.5%
Cc1ccc(OCCn2cc(/C=C3\C(=O)NN(c4ccccc4)C3=O)c3ccccc32)cc1,u,-3.3%,7.08µM*,-0.4%,u,-3.7%
Cn1ncc(N=Cc2ccccc2O)c1C(=O)Nc1ccccc1,-24.3%,-2.9%,-4.9%,-6.0%,-10.3%,-1.0%
CCc1c(C)sc(NC(=O)c2cc(C(C)C)on2)c1C#N,-20.3%,-0.6%,-16.7%,-5.0%,-2.4%,-7.1%
Cc1ccc(C)c(CSCC(=O)NCc2cccs2)c1,-10.4%,-1.0%,-14.1%,-1.5%,2.2%,3.7%
Cc1ccc(C(=O)Nc2ccc(N3CCCC3)cc2)c(C)c1,-26.0%,-6.0%,14.1µM*,-8.4%,1.6%,25.1µM*
Cc1ccc(/C=C/C(=O)NCc2ccc(S(N)(=O)=O)cc2)o1,-15.9%,-4.0%,25.1µM*,-2.2%,u,-7.1%
O=C(CSc1ncc(-c2ccccc2)[nH]1)Nc1ccc(Cl)cc1,14.1µM*[quencher],5.2%,-9.4%,0.5%,-12.3%,x
CCC(=O)C1=C(c2ccc(F)cc2)N(C(=O)CC)n2cnnc2S1,-27.9%,5.4%,10µM*,-0.6%,u,x
COC(=O)c1cccc(C23CC4(C2)[C@H](CN(Cc2ccc(-c5ccccc5)cc2)[C@@H]4c2ccccc2)C3c2ccc(C(F)(F)F)cc2)c1 (some centres not stated),2.7%,2.8%,-3.8%,-1.7%,-3.2%,20µM*
CCOC(=O)N1CCc2c(sc3c2C(=O)NC(c2cc(OC)c(O)c(OC)c2)N3)C1 (configuration not stated),-16.1%,3.8%,11.2µM*,-2.9%,1.0%,x
CC(/C=C/c1ccccc1F)=N\NC(=O)C(C)C,8.4%,-1.4%,1.7%,-1.5%,0.1%,4.4%
CC(C)(C)c1ccc(C(=O)Nc2cccc([N+](=O)[O-])c2)cc1,7.94µM*[quencher],4.9%,u,0.3%,u,-5.3%
Cc1ccc(NC(=S)NNC(=O)c2cn(C)nc2C)cc1,-2.2%,-2.0%,-6.2%,0.5%,9.3%,1.4%
CCOc1ccc(/C=C/c2nc(C#N)c(NC3CCCCC3)o2)cc1,-10.5%,1.9%,-2.9%,-1.0%,u,x
O=C(CCCN1C(=O)/C(=C/c2ccccc2)SC1=S)Nc1cccc(O)c1,14.1µM*[quencher],9.9%,u,-2.5%,u,-22.8%
CS(=O)(=O)Nc1ccccc1C(=O)NCc1ccccc1Cl,1.6%,-3.6%,-2.7%,-2.9%,1.8%,u

# Screening results: PubChem, National Center for Advancing Translational Sciences (NCATS)
